NPSR antag: antagonists of human neuropeptide S receptor cAMP signaling | CHO-NPSR cells, cAMP TR-FRET, antagonist mode | Potency, µM (series often up to 38.3 µM), for inactives: top-dose activity change, negative = inhibition, hits mostly inhibitors | 1% of 220,000 active | AID 1461; active means well fitted curve in the direction sought with a large enough effect; inconclusive means small, poorly fitted or top-dose-only effect, or another doubt; inactive means no such curve, though single readings can be large; an effect the other way counts as inactive or inconclusive; further: potency means the concentration at half of the fitted maximal effect; nearly all actives have a fitted effect of over 50% in size
JMJD2E inh: blocks human JMJD2E demethylase activity; JMJD2E catalytic domain, FDH-coupled NADH fluorescence (FDH is formaldehyde dehydrogenase); Potency, µM (top dose mostly 57.1 µM), without a hit: at the highest dose activity change, negative = inhibition, most hits filed as inhibitors; 1.6% of 230,000 active; AID 2147;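 further: potency means the concentration at half of the fitted maximal effect; 0% = wells with enzyme and -100% = buffer wells without enzyme; nearly all actives have a fitted effect of over 50% in size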
Sfp inh: blocks B. subtilis Sfp PPTase activity; Biochemical Sfp PPTase activity, qHTS; Potency, µM, without a hit: largest response in the series, negative = inhibition, hits mostly inhibitors; 3.5% of 310,000 active; active means well fitted curve in the direction sought with a large enough effect; inconclusive means small, poorly fitted or top-dose-only effect, or another doubt; inactive means no such curve, though single readings can be large; an effect the other way counts as inactive or inconclusive;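 further: the enzyme is Sfp with the accession as filed and its product quenches rhodamine fluorescence; potency means the concentration at half of the fitted maximal effect; 0% = enzyme reaction without inhibitor and -100% = no enzyme wells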
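After 15 min at room temperature with compound, 15 nM Sfp received 5 uM rhodamine-CoA plus 12.5 uM BHQ-2-ybbR (50 mM Hepes pH 7.6, 10 mM MgCl2). Rate came from the fluorescence difference over 30 min, ex 525/em 598 nm.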
Coupling enz: counter-screen for Giardia aldolase inhibitors: coupling enzyme system; AID 2472; coupling enzyme system counterscreen, AmpLite Red fluorescence; 0.67% of 290,000 active; activity change, negative = inhibition, % at 58.2 µM, hits read low; in the data active means activity change below about -30%
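First, compound is pin-transferred into glyceraldehyde-3-phosphate coupling-enzyme reagent at 57.5 uM final and held 10 min at RT. Next, substrate, coupling system and AmpLite Red are added. After 20 min RT, fluorescence (525/598 nm) is read.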
RGS12 GoLoco inh: blocks human Gai1 binding to RGS12 GoLoco peptide, red readout; P63096; Gai1:RGS12 GoLoco peptide FP, rhodamine, 10 min; Potency, µM (doses to about 61.6 µM), inactives show at the highest dose activity, negative = inhibition, usual class: inhibitors; 0.44% of 230,000 active; AID 880; active means well fitted inhibition curve with a large enough effect, not every such curve was filed as active; inactive means no such curve, though single readings can be large or run the other way; further: potency means the concentration at half of the fitted maximal effect; nearly all actives have a fitted effect of over 30% in size
ALDH1A1 block: inhibitors of human aldehyde dehydrogenase 1A1; 7.3% of 220,000 active; Potency, µM (series often up to 75.3 µM), for the others: at the highest dose activity, negative = inhibition, hits mostly inhibitors; P00352; AID 1030; Purified ALDH1A1, NADH fluorescence, propionaldehyde substrate;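 further: potency means the concentration at half of the fitted maximal effect; plate controls were no enzyme wells and a reference inhibitor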
Target sequence (P00352 whole entry, looked up): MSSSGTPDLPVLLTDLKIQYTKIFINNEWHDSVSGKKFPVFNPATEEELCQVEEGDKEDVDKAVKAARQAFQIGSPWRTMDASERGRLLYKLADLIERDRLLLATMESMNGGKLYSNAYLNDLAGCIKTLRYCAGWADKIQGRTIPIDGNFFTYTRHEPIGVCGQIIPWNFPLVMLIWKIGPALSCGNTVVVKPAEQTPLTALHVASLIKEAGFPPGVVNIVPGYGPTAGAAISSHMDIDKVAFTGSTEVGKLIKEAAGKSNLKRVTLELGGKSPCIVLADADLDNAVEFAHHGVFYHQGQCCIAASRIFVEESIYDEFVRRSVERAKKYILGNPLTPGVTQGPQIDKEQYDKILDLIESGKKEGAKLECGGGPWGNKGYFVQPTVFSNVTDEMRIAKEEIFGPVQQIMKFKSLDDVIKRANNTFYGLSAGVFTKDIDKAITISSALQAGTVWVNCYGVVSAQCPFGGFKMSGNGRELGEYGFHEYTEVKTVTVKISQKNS
* hit, by the source's call; ? = inconclusive; · = no result given; ! = not active in a repeat; [ ] = another dose, or the depositor's remark. In the library only some 8.5% were active in any assay of this set; here they are far more common. Unless noted, the call rests on the fitted dose curve; in most records, active means well fitted inhibition curve with a large enough effect (not every such curve was filed as active); inconclusive means small, poorly fitted or top-dose-only effect, or another doubt; inactive means no such curve, though single readings can be large or run the other way. Unless noted, on the % scale 0 is the no-effect control and ±100 the full control effect.

SMILES | NPSR antag | JMJD2E inh | Sfp inh | Coupling enz | RGS12 GoLoco inh | ALDH1A1 block
CC(=O)Nc1ccc(SCC(c2ccccc2)N2CCN(CC(C)C)CCC2=O)cc1 (stereo not drawn) | · | · | -18% | 2 | · | ·
CCC1=C2CC[C@H]3C(=O)N(C)C(=O)[C@H]3[C@H]2[C@@]2(C)C(=O)N(CC(=O)OC)C(=O)N2C1=O | · | -7% | 9% | 4 | 4% | -5%
CCOC(=O)CN1C(=O)S/C(=C/c2ccc(C)o2)C1=O | · | · | -24% | -10 | · | ·
COc1cc(NC(=O)CCCNC(=O)c2ccc(Cl)cc2)cc(OC)c1OC | · | · | 2% | -2 | · | ·
CC(C)c1ccc(C2C3=C(COC3=O)Nc3cc4c(cc32)OCO4)cc1 (stereo not drawn) | 19% | ? | 10% | 5 | -3% | ?
Cc1cc(C)cc(N=Cc2ccc([N+](=O)[O-])s2)c1 | -16% | ? | 12% | -21 | 2% | ?
CC(=O)Nc1ccc(S(=O)(=O)N2CCN(Cc3cccc([N+](=O)[O-])c3)CC2)cc1 | -10% | ? | -27% | 2 | 12% | ?
COc1ccc(-c2nc(CS(=O)(=O)CC(=O)NC3CCC(C)CC3)c(C)o2)cc1 (stereo not drawn) | · | · | 2% | 4 | · | ·
CC(=O)Nc1ccc(N=Cc2c(O)c(C(=O)Nc3ccccc3)cc3ccccc23)cc1 | -44% | 4% | -30% | -13 | 14µM* | -2%
COc1ccc(C(=O)N2CCC3(CC2)CN(Cc2ccc(C#N)cc2)C3)cc1 | · | · | 0% | 1 | 11% | -1%
O=c1c2c3c(sc2ncn1/N=C/c1ccc([N+](=O)[O-])o1)CCCC3 | ? | 6% | -16% | -8 | 1% | 0.2µM*
COc1ccc(N(CC(=O)Nc2ccccc2C(=O)NCc2ccco2)S(C)(=O)=O)cc1 | -8%[46.1 µM] | -2% | -3% | 2 | 2% | 11µM*
COCC(=O)N(CCc1ccc(OC)c(OC)c1)Cc1cc2cc(C)ccc2nc1Cl | 0% | -16% | 13% | 2 | -3% | 2%
CCC(C)[C@H](NC(=O)NCc1ccco1)C(=O)OC (stereo partly drawn) | -17% | 2% | 12% | 1 | 4% | 13µM*
Cc1ccc(C)c(NC(=O)c2ccccc2O)c1 | -13%[46.1 µM] | -9% | 3% | -2 | 5% | 7%
COc1ccc(N2CCN(Cc3cc(OC)c(O)c([N+](=O)[O-])c3)CC2)cc1 | 0% | 22µM* | ? | 0 | 6% | ?
CCOC(=O)c1c(C)c(C(=O)NCc2ccccc2OC)c(C)n1C | -1%[46.1 µM] | 1% | 9% | 0 | 10% | -2%
O=C(CNC1CCCCC1)N1CCc2ccccc2C1 | -5%[46.1 µM] | -17% | ? | -6 | -7% | 11µM*
S=c1[nH]nc(-c2ccccc2)n1Cc1ccccc1 | -9%[46.1 µM] | ? | 12% | 4 | 8% | 18µM*
CCOC(=O)/C(=C/c1c[nH]c2ccccc12)NC(C)=O | -19%[46.1 µM] | -4% | 5% | 1 | 6% | 0%
O=C(NCc1cccnc1)c1cc(Sc2cccc(Cl)c2)nc2ccccc12 | -3% | -14% | -8% | -1 | -5% | 11µM*
N=C1/C(=C/c2cccn2Cc2ccc(Cl)cc2)C(=O)N=C2SC=CN12 | -36% | -13% | 40µM* | -1 | 35% | 0%
Cc1ccc(NC(=O)CSc2nc(NS(=O)(=O)c3ccc(C)cc3)cc(=O)[nH]2)cc1 | -8%[46.1 µM] | -26% | -7% | 1 | -1% | 4%
O=C(O)C1C2CCC(C2)C1C(=O)NCc1ccco1 (stereo not drawn) | 12%[46.1 µM] | 3% | ? | 0 | -5% | 35µM*
CCc1ccccc1NC(=O)CSc1nnc([C@H](CCSC)NC(=O)OC(C)(C)C)o1 | 12%[46.1 µM] | 4% | 10% | 1 | -12% | 22µM*
SMILES | NPSR antag | JMJD2E inh | Sfp inh | Coupling enz | RGS12 GoLoco inh | ALDH1A1 block
S=c1[nH]nc(-c2cc(-c3ccccc3)n[nH]2)n1/N=C/c1ccc(Br)s1 | 50% | -14% | 25µM* | 1 | 5% | 16%
Cc1ccc(S(=O)(=O)N2CCOCC2)cc1NC(=O)CSc1nc(N)cc(=O)[nH]1 | -11% | -3% | 71µM* | 9 | -2% | ?
O=c1cc(CO)oc(C(Nc2ccccn2)c2ccccc2Cl)c1O (stereo not drawn) | 28% | ? | 50µM* | 1 | 12% | 5µM*
O=C(Cn1cnc2ccccc21)N/N=C/c1ccccn1 | 1%[46.1 µM] | -3% | 79µM* | 0 | 0% | 3%
CC1CCC2C(=O)OC(Cc3ccccc3)CN2C1c1ccc(Br)cc1 (stereo not drawn) | · | · | 11% | 0 | · | 1%[13.5 µM]
CCOc1ccc(/C=N/OCC(=O)Nc2ccc(OCc3ccccc3)cc2)cc1OC | 10% | ? | ? | 10 | -24% | -4%
N#Cc1ccc(NC(=O)COC(=O)CCNS(=O)(=O)c2ccccc2)cc1 | 9% | 5% | 4% | 2 | 5% | -2%
Fc1ccccc1/C=C1\CCCC2=C1NC(=S)NC2c1ccccc1F (stereo not drawn) | -29% | ? | 28µM* | 0 | 6% | 0.79µM*
O=C(NC(Cc1ccccc1)C(=O)O)/C(=C\c1ccco1)NC(=O)c1ccc(Br)cc1 (stereo not drawn) | -13%[46.1 µM] | 1% | -65% | 1 | 8% | 7%
O=C(CCl)Nc1cccc(S(=O)(=O)N2CCCCCC2)c1 | -8%[46.1 µM] | 0% | 20% | 2 | · | 0.71µM*
Cc1nnn(-c2nonc2N)c1C(=O)N/N=C/c1ccccc1O | 9% | 13µM* | -8% | 1 | 18% | 3%
COC(=O)C1=NOC2(C=C(Br)C(OC)=C(Br)C2=O)C1 (stereo not drawn) | · | · | 0.79µM* | 2 | · | -13%[13.5 µM]
CCCCN(CCO)CCCC | · | · | · | · | 16µM* | -14%
COC(=O)COc1cc(OCC(=O)OC)c2c(-c3ccccc3)cc(=O)oc2c1 | · | · | 9% | 1 | · | ·
CCOC(=O)c1cc2c(=O)n3ccccc3nc2n(Cc2ccco2)c1=NC(=O)c1cccc(OC)c1 | -37% | ? | 28µM* | 3 | 94% | ?
Cc1cc(C)c(C#N)c(SCc2ccc(F)cc2)n1 | -40% | -3% | -18% | -4 | 23% | 4%
O=[N+]([O-])c1cccc(Cl)c1Cl | · | · | · | · | 3.2µM* | -1%
Cc1ccc(C(=O)N/C(=C\c2ccco2)C(=O)NCCc2c[nH]c3ccccc23)cc1 | -4% | 11% | ? | -4 | 16% | -10%
Nc1cc(S(=O)(=O)N2CCCCC2)ccc1Oc1ccccc1 | 0% | -10% | 0% | 4 | 14% | 12%
CCOC(=O)c1sc(-c2ccc(C)cc2)c(C#N)c1C | -9% | ? | ? | 2 | 3% | ?
Cc1cc(C)c2c(c1)NC(C(=O)O)C1CC=CC21 (stereo not drawn) | · | · | 89µM* | 0 | · | ·

High-throughput results from PubChem BioAssay.
